Screening results from PubChem BioAssay.
HP1b chromo inh: HTS for Inhibitors of HP1-beta Chromodomain Interactions with Methylated Histone Tails. Chromobox protein homolog 1 (Homo sapiens), P83916. AlphaScreen HP1-beta / biotin-H3K9me3 peptide binding. Potency, µM (series often up to 114 µM), without a hit: at the highest dose activity change, negative = inhibition, actives largely listed as inhibitors. 0.56% of 390,000 active; further: nearly all actives have a fitted effect of over 70% in size
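AlphaScreen: HP1-beta (50 nM) preformed 30 min with biotin-H3(1-18)K9me3 peptide (50 nM) in PBS pH 7.4, 0.01% Tween-20. Compound added for 30 min at RT, then streptavidin donor/nickel chelate acceptor beads (10 ug/mL) for 30 min.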
JMJD2A Tudor: qHTS Assay for Inhibitors of JMJD2A-Tudor Domain; Lysine-specific demethylase 4A (Homo sapiens), O75164; AlphaScreen JMJD2A-Tudor / H3K4me3 peptide binding; Potency, µM (titrated, usually from 114 µM), for inactives: top-dose activity change, negative = inhibition, usual class: inhibitors; 4.4% of 390,000 active; AID 504339, 2011; further: on the % scale 0 is the no-effect control and ±100 the full control effect; nearly all actives have a fitted effect of over 50% in size
Target sequence (O75164 whole entry, looked up, the tested form may be a part): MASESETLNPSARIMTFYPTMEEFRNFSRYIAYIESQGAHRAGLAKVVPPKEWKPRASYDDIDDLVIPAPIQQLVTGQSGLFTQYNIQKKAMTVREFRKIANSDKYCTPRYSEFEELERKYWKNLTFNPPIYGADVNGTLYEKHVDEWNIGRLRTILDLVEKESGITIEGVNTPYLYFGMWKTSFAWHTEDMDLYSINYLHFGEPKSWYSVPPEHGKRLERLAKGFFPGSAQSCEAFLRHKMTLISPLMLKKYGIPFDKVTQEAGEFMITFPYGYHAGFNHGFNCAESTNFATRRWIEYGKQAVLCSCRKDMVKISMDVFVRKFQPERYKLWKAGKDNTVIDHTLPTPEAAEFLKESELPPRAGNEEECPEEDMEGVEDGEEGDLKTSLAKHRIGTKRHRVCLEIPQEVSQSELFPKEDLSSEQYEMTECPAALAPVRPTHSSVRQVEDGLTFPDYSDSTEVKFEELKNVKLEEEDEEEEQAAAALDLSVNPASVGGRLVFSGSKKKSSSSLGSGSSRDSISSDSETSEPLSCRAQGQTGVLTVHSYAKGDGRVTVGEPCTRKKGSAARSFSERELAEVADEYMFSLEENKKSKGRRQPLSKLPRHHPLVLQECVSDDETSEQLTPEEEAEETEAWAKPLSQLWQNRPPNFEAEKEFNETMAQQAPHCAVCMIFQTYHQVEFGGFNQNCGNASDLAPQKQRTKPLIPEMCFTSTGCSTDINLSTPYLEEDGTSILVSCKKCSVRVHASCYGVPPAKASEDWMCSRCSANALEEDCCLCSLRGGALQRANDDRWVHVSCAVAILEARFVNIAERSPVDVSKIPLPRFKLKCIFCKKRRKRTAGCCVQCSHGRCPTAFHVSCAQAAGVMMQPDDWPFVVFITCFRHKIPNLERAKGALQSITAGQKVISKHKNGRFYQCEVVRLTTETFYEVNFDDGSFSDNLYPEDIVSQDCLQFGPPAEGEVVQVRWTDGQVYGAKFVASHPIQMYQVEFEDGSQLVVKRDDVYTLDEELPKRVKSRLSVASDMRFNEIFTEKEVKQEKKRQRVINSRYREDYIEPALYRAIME
G9a inh: qHTS Assay for Inhibitors of Histone Lysine Methyltransferase G9a; Histone-lysine N-methyltransferase EHMT2 (Homo sapiens), Q96KQ7; AID 504332, 2011; G9a H3K9 monomethylation, AlphaScreen, 2 h; 8.8% of 350,000 active; Potency, µM (highest dose often 102 µM), for the others: at the top dose activity, negative = inhibition, hits mostly inhibitors; further: on the % scale 0 is the no-effect control and ±100 the full control effect; nearly all actives have a fitted effect of over 75% in size
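G9a (20 nM) was preincubated 15 min with compound, then reacted 2 h at room temperature with 500 nM biotin-H3K9 peptide and 20 µM SAM. Monomethyl-H3K9 detected by AlphaScreen using anti-H3K9me1 antibody.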
VDR inhibitor: Inhibitors of the vitamin D receptor (VDR): qHTS. Vitamin D3 receptor (Homo sapiens), P11473. VDR-SRC2-3 peptide fluorescence polarization, 2 h. Potency, µM, for inactives: max response, negative = inhibition, most hits filed as inhibitors. 0.93% of 400,000 active. AID 504847, 2011; further: on the % scale 0 is the no-effect control and ±100 the full control effect
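Compounds are added to VDR with labelled SRC2-3 coactivator peptide and held 2 h at room temperature. Inhibition of the VDR–peptide interaction is then read as a change in fluorescence polarization.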
PLK1 PBD inh: qHTS for Inhibitors of PLK1-PDB (polo-like kinase 1 - polo-box domain): Primary Screen | Potency, µM, for the others: max response, negative = inhibition, actives largely listed as inhibitors | 2.8% of 360,000 active | Plk1 PBD binding of FITC phosphopeptide, fluorescence polarization | Serine/threonine-protein kinase PLK1 (Homo sapiens), P53350 | AID 720504, 2013; further: series mostly up to about 57 µM; on the % scale 0 is the no-effect control and ±100 the full control effect; nearly all actives have a fitted effect of over 65% in size
BAZ2B block: qHTS Assay for Inhibitors of BAZ2B; Bromodomain adjacent to zinc finger domain protein 2B (Homo sapiens), Q9UIF8; AlphaScreen BAZ2B-H3K14Ac peptide displacement; Potency, µM (doses to about 114 µM), for the others: at the top dose activity change, negative = inhibition, hits mostly inhibitors; 4.4% of 360,000 active; AID 504333, 2011; further: on the % scale 0 is the no-effect control and ±100 the full control effect; nearly all actives have a fitted effect of over 60% in size
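AlphaScreen displacement: compounds (up to 110uM) incubated 30 min at room temperature with a preformed 50 nM BAZ2B/50 nM biotinylated H3K14Ac peptide complex in PBS pH 7.4 with Tween-20. Donor and acceptor beads at 10 ug/mL final added, 20 min light-protected before reading.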
An asterisk follows results filed as active; ? = inconclusive; · = not tested or not shown; ! = not confirmed by another sample; [ ] = remark or other dose. In the library only some 11% were active in any assay of this set; here they are far more common. The call rests on the fitted dose curve; in most records, active means well fitted curve in the direction sought with a large enough effect; inconclusive means small, poorly fitted or top-dose-only effect, or another doubt; inactive means no such curve, though single readings can be large; an effect the other way counts as inactive or inconclusive. Potency means the concentration at half of the fitted maximal effect.

SMILES	HP1b chromo inh	JMJD2A Tudor	G9a inh	VDR inhibitor	PLK1 PBD inh	BAZ2B block
CCCCCCCCCCCCC/C=C/C(O)C(COP(=O)(O)OCCN)NC(=O)CCCCCCCCCCCCCCCCC (stereo not given)	·	·	·	-1%	·	·
CCOC(=O)N1CCC(N2CCN(S(=O)(=O)c3ccc(OC)cc3)CC2)CC1	-11%	18µM*	?	-2%	7%	-10%
COc1ccccc1Cc1c(C2CCCCC2)nc2ccc(Br)cn12	·	·	·	·	-9%	·
CCCCCn1c(=O)[nH]c2cc(C(=O)Nc3ccc(OC)c(OC)c3)ccc2c1=O	10%	-13%	2%[59 µM]	9%	·	4%
COC(=O)C(C(=O)OC)C(Cc1cc(F)cc(F)c1F)NC=O (stereo not given)	·	·	·	-8%	·	·
CC1Cc2cc(S(=O)(=O)CCC(=O)NCc3ccco3)ccc2N1C(=O)C1CC1 (stereo not given)	18%	-12%	?	-6%	-21%	-17%[57.1 µM]
CN1CCN(NS(=O)(=O)c2ccc(Cl)s2)CC1	19%	-12%	1.6µM*	?	8.4µM*	8%
COc1ccc(Cl)cc1NC(=O)CN(C)C(=O)c1cccc(S(=O)(=O)N2CCN(C)CC2)c1	20%	-12%	·	-4%	6%	·
CCCC1Cc2c(sc3ncnc(N)c23)CO1 (stereo not given)	60%	-6%	45µM*	-17%	-10%	5%
Cc1ccc(SCC(Cc2ccccc2)N2CCN(CC(C)C)CCC2=O)cc1 (stereo not given)	57%	12%	·	-21%	·	·
CCN(CC)CCNC(=O)COc1ccc(Cl)cc1Cl	21%	-14%	?	2%	-3%	-9%
CCC/C(O)=C1\C(=O)CC(C)(C)CC1=Nc1ccc(OC)cc1	54%	3%	-11%	-7%	0%	6%
O=C(CCCOc1ccc(Cl)cc1)Nc1ccc(N2CCOCC2)cc1	10%	-29%	-27%	-12%	-17%	-13%
CCOc1ccc(CN(C(=O)/C=C/c2ccco2)C2CCS(=O)(=O)C2)cc1 (stereo not given)	20%	-32%	45µM*	?	-25%	?
COc1ccc(NCCC(O)c2ccc(Cl)cc2)cc1 (stereo not given)	?	56µM*	?	-1%	-5%	45µM*
CCn1c(C)c(C)c2cc(C(=O)N3CCc4ccccc4C3)ccc21	?	40µM*	45µM*	8%	-10%	22µM*
CC1CC(C)CN(C(=O)COC(=O)Cc2ccc(Br)cc2)C1 (stereo not given)	24%	-23%	11%	-13%	30µM*	10%
CCOC(=O)C1CCN(C2=NC(=O)/C(=C/c3ccc(O)cc3)S2)CC1	-23%	-5%	40µM*	-9%	?	-21%
O=C(Oc1ccccc1)N1CCC[C@@]2(CCN(c3ccccc3)C2)C1	·	·	5%[12.7 µM]	35µM*	·	·
Cc1ccc(C)c(NC(=O)CSc2nc3ccc(N4C(=O)c5ccccc5C4=O)cc3s2)c1	42%	-21%	11µM*	-24%	?	-1%
Cc1cnc(C(=O)O)c[n+]1[O-]	·	·	-47%[12.7 µM]	6%	·	·
COc1ccc2cc1Oc1ccc(cc1)C[C@H]1c3c(cc4c(c3Oc3cc5c(cc3OC)CCN(C)[C@@H]5C2)OCO4)CCN1C	?	35µM*	11µM*!	1%	-2%	-38%
Cc1nc(C)c(C(=O)NCc2ccccc2Cl)o1	-20%	?	?	-28%	21µM*	-2%
NC(N)=N/N=C(\N=Nc1ccccc1)c1ccc(Cl)cc1	?	22µM*	·	?	0%	·
Cc1cc(C)c(C)c(S(=O)(=O)Nc2ccc3cn[nH]c3c2)c1C	42%	-15%	10%[12.7 µM]	-11%	-3%	-2%
SMILES	HP1b chromo inh	JMJD2A Tudor	G9a inh	VDR inhibitor	PLK1 PBD inh	BAZ2B block
Cc1c(C(O)(c2ccccc2)c2ccccc2)[n+]2ccccc2n1C	·	-15%	·	·	·	·
COc1ccc(CCNCC(O)c2ccccc2)cc1 (stereo not given)	-4%	5µM*	14µM*	11%	-3%	56µM*
CC(C)C[C@@H](CN)NC(=O)c1nc[nH]c1C(=O)N[C@@H](C)C(=O)CNC[C@H](C)NC(=O)c1nc[nH]c1C(=O)N[C@@H](C)C(=O)O	59%	50µM*	·	?	?	·
CCOc1ccc(-c2nnc(SCC(=O)NC(C)CC)nc2-c2ccc(OCC)c(OC)c2)cc1OC (stereo not given)	39%	-18%	-42%[59 µM]	18%	·	-17%
O=C(O)C1CSC(c2ccco2)N1 (stereo not given)	40µM*	-22%[11.4 µM]	3.2µM*	-2%	?	50µM*
CN(C1=C(NC(=O)c2ccc(Cl)cc2)C(=O)c2ccccc2C1=O)c1ccccc1	-91%	4.5µM*	8.9µM*	-14%	10%	8.9µM*
CN(CCOc1ccc(F)cc1)Cc1ccccc1	?	0.79µM*	10µM*	-2%	-8%	50µM*
CCS(=O)(=O)c1c([N+](=O)[O-])ncn1C	60%	1%	?	-16%	-18%	8%
Cc1ccc(CN2CCN(C(=O)c3ccncc3)CC2)cc1	?	7.9µM*	8.9µM*	-2%	-2%	22µM*
c1ccc(CCCN2CCN(c3ccccn3)CC2)cc1	?	25µM*	40µM*	-26%	-13%	?
OC(CNCCc1ccccc1)c1ccccc1 (stereo not given)	23%	-25%	0%[12.7 µM]	-8%	-5%	3%
NS(=O)(=O)Nc1ccccc1Br	15%	-12%	·	-8%	·	·
COc1ccc(C)cc1Nc1n[n+](-c2ccccc2)c(-c2c(OC)ccc3ccccc23)s1	-16%	?	21%[2.33 µM]	-27%	-19%	?
CCOC(=O)C(CC)n1nc(C)c2c(C)n(-c3ccc(C)cc3)nc2c1=O (stereo not given)	24%	-4%	-32%[59 µM]	5%	·	-1%
